Results filed as inconclusive are left out. Entries that show only a call come without a potency. Calls of active or inactive are those of the source. Calls follow the shape of the dose curve; as a rule, active = well fitted inhibition curve with a large enough effect; inconclusive = small, poorly fitted or top-dose-only effect; inactive = flat fitted curve, though single readings scatter.
Potency is read from the fitted curve at half-maximal effect.

The subject of one assay is CP268. Kind of assay: qHTS profiling for inhibitors of Plasmodium falciparum proliferation (AID 504749). Also: nearly all actives have a fitted effect of over 60% in size. Conditions: P. falciparum in erythrocytes, SYBR Green DNA, 72 h; series mostly up to 28.7 µM. The method, boiled down: (§1)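 P. falciparum-infected erythrocytes (0.3% parasitemia, 2.5% hematocrit) incubated with compound 72 h at 37 C, 5% CO2. Parasite DNA detected by SYBR Green after lysis, overnight at room temperature; normalised to 0.29 uM artemisinin and DMSO.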
For the compound `CN1CCN(C2=Nc3ccccc3Sc3ccc(Cl)cc32)CC1`, the Potency result was “inactive”.
For the compound `O=C(c1ccc(F)cc1)C1CCN(CCn2c(=S)[nH]c3ccccc3c2=O)CC1`, the Potency was 6.01 µM (active).
Still for that read-out and setting: next, `COc1ccc(C(=O)c2ccccc2O)c(O)c1`: “inactive”.
Consider `CCc1ccc(C(=O)C(C)CN2CCCCC2)cc1` (configuration not stated), for which the Potency entry is “inactive”.
In the case of `CCCN(CCc1cccs1)[C@H]1CCc2c(O)cccc2C1`, the Potency was 10.7 µM (active).
As for `C#C[C@]1(O)CC[C@H]2[C@@H]3CCC4=CC(=O)CC[C@@H]4[C@H]3CC[C@@]21CC`, the Potency entry was “inactive”.
In the case of `FC1(F)C(F)(F)C(F)(F)C2(F)C(F)(F)C(F)(F)C(F)(F)C(F)(F)C2(F)C1(F)F` (configuration not stated), the Potency result is “inactive”.
`CC(C)[N+](C)(C)CC(O)COc1cccc2ccccc12` (configuration not stated): the Potency entry was “inactive”.
`CCCc1ncc(C[n+]2ccccc2C)c(N)n1`: the Potency result was “inactive”.
Consider `O=C(O)C1(C(=O)O)CCC1.[NH2-].[NH2-].[Pt+2]`, for which the Potency entry was “inactive”.
Regarding `Cc1cc(CC(=O)O)c(C)n1-c1ccc(Cl)cc1`, the Potency result is “inactive”.
For `O=C(Oc1cccc2cccnc12)c1ccccc1`, the Potency result is “inactive”.
Still for that read-out and setting: the result for `CN(C)C(=O)Nc1ccc(Cl)c(Cl)c1` reads “inactive”; that for `Cc1ccc(O)c([C@H](CCN(C(C)C)C(C)C)c2ccccc2)c1`, 8.49 µM (active).
Take `O=C(O)c1ccc(S(=O)(=O)N(Cl)Cl)cc1`: the Potency result was “inactive”.
Consider `CN(C)CCC[C@@]1(c2ccc(F)cc2)OCc2cc(C#N)ccc21`, for which the Potency entry is “inactive”.
`N=C(N)N1CCc2ccccc2C1`: the Potency entry was “inactive”.
As for `COc1ccc(C(=O)c2ccccc2)c(O)c1`, the Potency entry is “inactive”.
Consider `COc1cc(C(=O)N2CCCCCCC2)cc(OC)c1OC`, for which the Potency entry was “inactive”.
Turning to `Cc1cccc(C)c1NC(=O)c1ccccc1C(=O)O`, the Potency entry is “inactive”.
Consider `CC(=O)NCCCCCC(=O)O`, for which the Potency result is “inactive”.
On to `O=C1C(=O)c2ccccc2C(O)=C1C1CCC(c2ccc(Cl)cc2)CC1` (configuration not stated), for which the Potency is 0.0057 µM (active).
Take `Cc1cccc(C)c1NC(=O)CN1CCCC1`: the Potency entry is “inactive”.
Take `CCOC(=O)c1c(N)sc2c1CCN(Cc1ccccc1)C2`: the Potency is 7.57 µM (active).
For the compound `NC(N)=NCc1cccc(I)c1`, the Potency entry is “inactive”.
As to `COc1cc(O)c(C(=O)c2ccccc2)cc1S(=O)(=O)O`, the Potency entry was “inactive”.
Take `CC(C)(C)CC(C)(C)c1ccc(O)c(-n2nc3ccccc3n2)c1`: the Potency entry is “inactive”.
On the same count and under the same terms, next, `Oc1ccc(Cl)cc1Cc1cc(Cl)ccc1O`: “inactive”.

In a further assay the test system is CP269. Described as above. As to conditions: P. falciparum in erythrocytes, SYBR Green DNA, 72 h; series mostly up to 28.7 µM. The method, boiled down:
as §1
In the case of `CN1CCN(c2cc3c(cc2F)c(=O)c(C(=O)O)cn3-c2ccc(F)cc2)CC1`, the Potency entry is “inactive”.
Same read-out and setting: next, `NCc1ccccc1Sc1ccccc1CO`: “inactive”; `O=C(c1ccc(F)cc1)C1CCN(CCn2c(=S)[nH]c3ccccc3c2=O)CC1`: 6.75 µM (active); `COc1ccc(C(=O)c2ccccc2O)c(O)c1`: “inactive”.
For `CCc1ccc(C(=O)C(C)CN2CCCCC2)cc1` (configuration not stated), the Potency result is “inactive”.
The same measure, in the same setting: next, `CCCN(CCc1cccs1)[C@H]1CCc2c(O)cccc2C1`: 15.1 µM (active).
As for `C#C[C@]1(O)CC[C@H]2[C@@H]3CCC4=CC(=O)CC[C@@H]4[C@H]3CC[C@@]21CC`, the Potency entry is “inactive”.
With `FC1(F)C(F)(F)C(F)(F)C2(F)C(F)(F)C(F)(F)C(F)(F)C(F)(F)C2(F)C1(F)F` (configuration not stated), the Potency result was “inactive”.
In the case of `CCCc1ncc(C[n+]2ccccc2C)c(N)n1`, the Potency entry is “inactive”.
On the same count and under the same terms, next, `O=C(O)C1(C(=O)O)CCC1.[NH2-].[NH2-].[Pt+2]`: “inactive”; `Cc1cc(CC(=O)O)c(C)n1-c1ccc(Cl)cc1`: “inactive”.
With `O=C(Oc1cccc2cccnc12)c1ccccc1`, the Potency result was “inactive”.
In the case of `Cc1ccc(O)c([C@H](CCN(C(C)C)C(C)C)c2ccccc2)c1`, the Potency was 7.57 µM (active).
On the same count and under the same terms, next, `O=C(O)c1ccc(S(=O)(=O)N(Cl)Cl)cc1`: “inactive”; `N=C(N)N1CCc2ccccc2C1`: “inactive”; `COc1ccc(C(=O)c2ccccc2)c(O)c1`: “inactive”.
For `COc1cc(C(=O)N2CCCCCCC2)cc(OC)c1OC`, the Potency entry was “inactive”.
Turning to `Cc1cccc(C)c1NC(=O)c1ccccc1C(=O)O`, the Potency result was “inactive”.
As for `CC(=O)NCCCCCC(=O)O`, the Potency entry was “inactive”.
For `O=C1C(=O)c2ccccc2C(O)=C1C1CCC(c2ccc(Cl)cc2)CC1` (configuration not stated), the Potency is 0.0051 µM (active).
On the same count and under the same terms, next, `Cc1cccc(C)c1NC(=O)CN1CCCC1`: “inactive”.
Turning to `CCOC(=O)c1c(N)sc2c1CCN(Cc1ccccc1)C2`, the Potency is 6.01 µM (active).
Turning to `NC(N)=NCc1cccc(I)c1`, the Potency entry was “inactive”.
Regarding `CC(C)(C)CC(C)(C)c1ccc(O)c(-n2nc3ccccc3n2)c1`, the Potency result is “inactive”.
As for `Oc1ccc(Cl)cc1Cc1cc(Cl)ccc1O`, the Potency result is “inactive”.

The next assay deals with CP286. Described as above. Conditions: P. falciparum in erythrocytes, SYBR Green DNA, 72 h; series mostly up to 28.7 µM. The method, boiled down: as §1
With `NCc1ccccc1Sc1ccccc1CO`, the Potency result was “inactive”.
On the same count and under the same terms, the result for `O=C(c1ccc(F)cc1)C1CCN(CCn2c(=S)[nH]c3ccccc3c2=O)CC1` reads 3.98 µM (active); that for `COc1ccc(C(=O)c2ccccc2O)c(O)c1`, “inactive”; that for `CCc1ccc(C(=O)C(C)CN2CCCCC2)cc1` (configuration not stated), “inactive”.
Consider `CCCN(CCc1cccs1)[C@H]1CCc2c(O)cccc2C1`, for which the Potency is 10 µM (active).
Turning to `C#C[C@]1(O)CC[C@H]2[C@@H]3CCC4=CC(=O)CC[C@@H]4[C@H]3CC[C@@]21CC`, the Potency entry is “inactive”.
The same measure, in the same setting: next, `NC(N)=NN=C(/C=C/c1ccc([N+](=O)[O-])o1)/C=C/c1ccc([N+](=O)[O-])o1`: 2.24 µM (active); `FC1(F)C(F)(F)C(F)(F)C2(F)C(F)(F)C(F)(F)C(F)(F)C(F)(F)C2(F)C1(F)F` (configuration not stated): “inactive”.
In the case of `CCCc1ncc(C[n+]2ccccc2C)c(N)n1`, the Potency result is “inactive”.
Still for that read-out and setting: next, `O=C(O)C1(C(=O)O)CCC1.[NH2-].[NH2-].[Pt+2]`: “inactive”.
On the same count and under the same terms, next, `Cc1cc(CC(=O)O)c(C)n1-c1ccc(Cl)cc1`: “inactive”; `O=C(Oc1cccc2cccnc12)c1ccccc1`: “inactive”; `CN(C)C(=O)Nc1ccc(Cl)c(Cl)c1`: “inactive”.
Turning to `Cc1ccc(O)c([C@H](CCN(C(C)C)C(C)C)c2ccccc2)c1`, the Potency is 3.98 µM (active).
As for `O=C(O)c1ccc(S(=O)(=O)N(Cl)Cl)cc1`, the Potency result was “inactive”.
Take `CN(C)CCC[C@@]1(c2ccc(F)cc2)OCc2cc(C#N)ccc21`: the Potency result was “inactive”.
Still for that read-out and setting: the result for `N=C(N)N1CCc2ccccc2C1` reads “inactive”; that for `COc1ccc(C(=O)c2ccccc2)c(O)c1`, “inactive”.
Consider `COc1cc(C(=O)N2CCCCCCC2)cc(OC)c1OC`, for which the Potency entry is “inactive”.
As for `Cc1cccc(C)c1NC(=O)c1ccccc1C(=O)O`, the Potency entry was “inactive”.
Consider `CC(=O)NCCCCCC(=O)O`, for which the Potency result is “inactive”.
`Cc1ncc(CO)c(C=O)c1O`: the Potency result is “inactive”.
With `O=C1C(=O)c2ccccc2C(O)=C1C1CCC(c2ccc(Cl)cc2)CC1` (configuration not stated), the Potency is 0.0011 µM (active).
Regarding `Cc1cccc(C)c1NC(=O)CN1CCCC1`, the Potency entry is “inactive”.
As to `CCOC(=O)c1c(N)sc2c1CCN(Cc1ccccc1)C2`, the Potency was 5.62 µM (active).
`CC(C)NCC(O)c1ccc2ccccc2c1` (configuration not stated): the Potency is 11.2 µM (active).
On to `NC(N)=NCc1cccc(I)c1`, for which the Potency entry was “inactive”.
As for `COc1cc(O)c(C(=O)c2ccccc2)cc1S(=O)(=O)O`, the Potency result was “inactive”.
Regarding `Oc1ccc(Cl)cc1Cc1cc(Cl)ccc1O`, the Potency result was “inactive”.

For the origin of these results see PubChem BioAssay (NCATS).
